KDM5B inhibitor: KDM5B demethylase inhibition; 220,000 compounds, 2.6% hits; Q9UGL1; Potency, µM (titrated, usually from 57.7 µM), usual class: inhibitors; KDM5B demethylase, FDH-coupled NADH fluorescence (FDH is formaldehyde dehydrogenase); further: potency means the concentration at half of the fitted maximal effect; 0% is about no effect; nearly all actives have a fitted effect of over 70% in size
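Compound dilutions met 200 nM (final) KDM5BΔAP for 10 min at room temperature before substrate addition. The substrate mix held 12.5 µM H3K4me3 with cofactors 25 µM α-ketoglutarate and 50 µM Fe²⁺. NADH signal gain over 30 min defined activity.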
IP6K1 inh: IP6K1 kinase inhibition | 140,000 compounds, 0.81% hits | IP6K1 kinase, ADP-Glo luminescence, 2 h; active compounds read low | activity change, % (series mostly up to about 58 µM); in the data active means activity change below about -25%; further: on the % scale 0 is the no-effect control and ±100 the full control effect
Target sequence (Q92551 whole entry, looked up): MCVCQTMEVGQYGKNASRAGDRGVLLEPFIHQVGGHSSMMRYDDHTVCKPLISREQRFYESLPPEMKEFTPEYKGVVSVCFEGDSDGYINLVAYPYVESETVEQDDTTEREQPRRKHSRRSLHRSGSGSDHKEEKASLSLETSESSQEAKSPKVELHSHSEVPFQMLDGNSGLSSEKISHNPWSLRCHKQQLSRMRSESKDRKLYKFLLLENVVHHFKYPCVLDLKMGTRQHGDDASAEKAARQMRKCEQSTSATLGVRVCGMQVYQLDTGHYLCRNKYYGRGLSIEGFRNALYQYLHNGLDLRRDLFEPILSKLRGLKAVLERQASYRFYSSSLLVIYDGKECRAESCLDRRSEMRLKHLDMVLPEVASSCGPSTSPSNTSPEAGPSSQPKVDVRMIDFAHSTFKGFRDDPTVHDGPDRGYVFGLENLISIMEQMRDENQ
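ADP-Glo luminescence measures ADP made by human IP6K1 during a 2 h RT reaction with ATP/IP6 (mix at 1.3 mM/130 uM); top library doses 57.5 and 19.1 uM final.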
* = called active by the depositor; i = inactive; ? = inconclusive; / = no result given. Compounds with a hit are over-represented: about 2.7% of the library has one in this group of screens.

SMILES | KDM5B inhibitor | IP6K1 inh
Cc1cc(C(F)(F)F)nn1CC(=O)NCC1Cn2cccc2CN1Cc1ccccc1 (configuration not stated) | ? | 10
Cc1ccc(CN2CCCC3(COc4ccccc4C(=O)N3)C2)cc1 (configuration not stated) | 35µM* | 7
Cn1ccnc1C(O)c1cc2n(n1)CCN(C/C=C/c1ccccc1)C2 (configuration not stated) | i | 8
CC(C)c1noc(-c2cccn3c(CNC(=O)C4CCC4)nnc23)n1 | ? | 3
CCCOc1ccc(-c2nc3ccccc3c(C(=O)O)c2C)cc1 | i | /
Cc1ccc2cc(CCC(=O)N3CCOCC3)c(=O)[nH]c2c1 | ? | 18
COc1ccccc1-c1[nH]nc2ncc(-c3ccnc(C)c3)nc12 | i | 1
CCCNc1c(NC(=O)Nc2ccc(C)c(F)c2)c(=O)oc2ccccc12 | i | /
COc1ccccc1-c1cccc(CN2CCCC(C(=O)NCc3ccc(C(F)(F)F)cc3)C2)c1 (configuration not stated) | / | -4
Cc1cccc(CN2CCCC(O)(CNCc3ncccc3C)C2=O)c1 (configuration not stated) | 28µM* | 0
O=c1cc(N2CCOCC2)oc2c(NCc3cnccn3)nccc12 | 35µM* | -22
O=C(NCc1ccc(Cl)cc1)c1cccn2cncc12 | ? | -2
COc1cccc(C(CC(=O)Nc2cccc(-c3ccno3)c2)n2cccc2)c1 (configuration not stated) | i | /
O=C(NCc1ccccn1)C1CCCN(c2nc3ncccc3o2)C1 (configuration not stated) | 35µM* | -7
COC(=O)C1=C(C)N=C2SC=C(CC(=O)N3CCCC3)N2C1c1cccc(OC)c1OC (configuration not stated) | ? | 4
COc1ccc(-c2cc3nc4c(c(=O)n3[nH]2)CN(C(=O)CCc2ccccc2)CC4)cc1 | 5.6µM* | 0
O=C(c1cccs1)N1CCN(c2nnc3ccccn23)CC1 | 22µM* | 19
CN(C)C(=O)c1ccc2c(c1)N(C)C(CC(=O)NCC(C)(C)O)CO2 (configuration not stated) | i | 3
CCc1noc(-c2nc(-c3ccc(OC)c(OC)c3)no2)n1 | i | 0
O=C(NCCc1cccnc1)C1CC2CCC1C2 (configuration not stated) | i | /
CCOCC1(C)COc2ccc(C(=O)Nc3ccccn3)cc2N1 (configuration not stated) | 32µM* | -4
Cc1ccc(-c2nc(CS(=O)Cc3ccccc3)co2)cc1 (configuration not stated) | i | /
C[C@@H](NC(=O)Nc1ccc(Cl)cc1)c1onc(-c2ccccc2)c1C(=O)O | i | 3
O=[S+]([O-])(NC1CCN(c2ccnc3ccnn23)C1)c1cccs1 (configuration not stated) | / | -3
c1ccc(-c2ccccc2Nc2cnc3ccc(N4CCOCC4)nn23)cc1 | i | -18
SMILES | KDM5B inhibitor | IP6K1 inh
Cc1ccc(-c2cc(C(=O)N3CCC(Cc4nncn4CC4CC4)CC3)c3ccccc3n2)cc1C | 22µM* | 11
CCOC(=O)C1CCN(C(=O)c2ccc3oc(-c4ccncc4Cl)nc3c2)CC1 | / | 18
CC1(COc2ccccc2)COc2ccc(C(=O)NCCc3ccccc3)cc2N1 (configuration not stated) | ? | 0
COc1ccc(-c2ccnc(N[C@H]3CO[C@H]4[C@@H]3OC[C@H]4OC(=O)Nc3ccc(C(C)(C)C)cc3)n2)cc1 | 25µM* | 0
Cc1ccc2c(C)c(C(=O)Nc3nonc3-c3cccs3)oc2c1 | i | /
O=C(NC1CCCCC1)C1CCCN(C(=O)Cc2c[nH]c3ccccc23)C1 (configuration not stated) | i | /
Cc1ccc2c(c1)cc1c(=O)n(Cc3ccc(Cl)cc3)nc(C)n12 | ? | -7
O=C(CSc1nnc(-c2ccc(Cl)cc2)o1)c1ccc([N+](=O)[O-])cc1 | i | 5
COc1cc(Cl)c(C)cc1NC(=O)c1cc2n(n1)CC(c1ccc(Cl)cc1)OC2 (configuration not stated) | ? | 7
CCCn1cc(-c2ccnc(NCc3cccc(C)c3)n2)c(C)n1 | 28µM* | 0
CCCCNC(=S)NC1CCCCC1 | i | /
Cc1ccc2c(C(=O)NC3CCN(C)CC3)cc(NC(=O)C3CCC3)cc2n1 | 22µM* | 4
Cc1c(-c2ccccc2F)[nH]c2ccc(CNC(=O)CCC3=NNC(=O)CC3)cc12 | ? | -15
NC(=O)C1CCN(c2cc(-c3noc([C@@H]4CCCN4Cc4ccc(Cl)cc4)n3)ccn2)CC1 | 32µM* | 7
CCOC(=O)C1CCCN(C(=O)c2nc3sccn3c2-c2ccccc2)C1 (configuration not stated) | / | 14
Cc1noc(C)c1-c1cc2cc(CN(C)C)oc2c(Nc2cccnc2)n1 | 28µM* | -11
CN1CCCN(S(=O)(=O)c2ccc(Cl)cc2)c2ccccc21 | i | -1
CN(CC(=O)NC(N)=O)CC1CCCCC1 | i | /
CC1(COCC2CC2)COc2ccc(C(=O)N3CCOCC3c3cccc(F)c3)cc2N1 (configuration not stated) | 35µM* | 14
CC(C)CNc1ccc2c(n1)C(C)(C(=O)NC1CCOCC1)CN(Cc1ccccc1)C2 (configuration not stated) | i | -1

Screening results from PubChem BioAssay.
